In PubChem BioAssay (NCI):
Compounds without any hit were thinned out: in the full panel of roughly 79,000, 15% have a hit. Unmarked numbers belong to inactive results. Active and inactive are the calls of the source. Cut-off read from the data, not from the text of the source: active = growth inhibition above about 70%; inactive = the rest.

Test: NCI Yeast Anticancer Drug Screen. Data for the mlh1 strain (AID 171);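 note: 0% = growth of vehicle-treated control cultures of the same strain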
Conditions: S. cerevisiae mlh1 strain growth inhibition, stronger effect = higher value
Experimental: Growth inhibition of yeast strains with defined genetic alterations is measured as a screen for potential anti-cancer activity. Selected strains with alterations in DNA damage repair or cell cycle control were exposed to compounds and growth inhibition was measured relative to vehicle treated controls. The strain used in this assay is mlh1

SMILES	growth inhibition (at 1.2 µM) [%]	growth inhibition (at 3.7 µM) [%]	growth inhibition (at 11.0 µM)	growth inhibition (at 33.0 µM)	growth inhibition (at 100.0 µM)
Nc1ccc2c(=S)c3ccccc3[nH]c2c1	-2	9	-2%	27%	61%
COc1ccc2c(c1)[nH]c1c(/C=C/c3ccccc3)nccc12	-42	-36	-35%	68%	96% (active)
CCOC(=O)C(NC(=O)CC)(N1CCN(c2cc3c(cc2F)c(=O)c(C(=O)O)cn3C2CC2)CC1)C(F)(F)F (stereo not given)	-1	0	0%	16%	85% (active)
Nc1nc(N)c2cc(Sc3ccc4ccccc4c3)ccc2n1	-11	22	79% (active)	95% (active)	93% (active)
N#C/C(=C\c1ccccc1)c1ccccc1F	-1	2	0%	-6%	10%
COc1ccc(N2CN(C)CSC2=S)cc1	-53	-52	-48%	-3%	57%
CN(C)c1ccc(N=Nc2ccccn2)cc1	33	10	60%	93% (active)	96% (active)
COc1cc(NCc2ccc3nc(N)nc(N)c3c2C)cc(OC)c1OC	-4	-6	-5%	5%	56%
